Source: PubChem BioAssay (University of Kansas High Throughput Screening Laboratory)
In the library only some 3.6% were active in any assay of this set; here they are far more common.
mHTT CaM bind = disrupts binding of mutant huntingtin to calmodulin; AlphaScreen His-mHTT/GST-CaM binding, luminescence; inhibition, % at 15 µM; 3.6% of 190,000 active
Pf apPOL block = Pf-apPOL DNA polymerase inhibition | Recombinant Pf-apPOL, molecular beacon fluorescence, 1.5 h | inhibition, % at 10 µM | 0.25% of 210,000 active | AID 1794808
Large screens that a line does not name were inactive. Cut-off read from the data, not from the text of the source: active = inhibition above about 50%; inactive = the rest.

O=S(=O)(NCC1(c2ccc(F)cc2)CC1)c1ccccc1Br	none
Cc1cccc(NC(=O)N2CC3CCCN3c3ccccc32)c1 (centres undefined)	mHTT CaM bind 74
COc1ccc(CCNC(=O)NCC2CC(=O)N(Cc3ccc(F)cc3)C2)cc1 (centres undefined)	none
COc1ccc(C2CC(c3ccc(Br)cc3)=NN2C(=O)CCN2CCOCC2)cc1 (centres undefined)	mHTT CaM bind 66.0
CS(=O)(=O)c1cccc(-c2nnc(NC(=O)C3c4ccccc4Oc4ccccc43)o2)c1	mHTT CaM bind 99.3
COc1ccc(OC)c(NC(=O)CCN2CCCC2)c1	none
CCC(C)(C(=O)NC1CCCCC1)N(C)C(=O)Cc1c[nH]c2ccccc12 (centres undefined)	none
COc1ccc(/C=C2N=C(/C=C/c3cccc(Cl)c3Cl)OC/2=O)cc1OC	none
O=C(c1ccc(F)c(F)c1)N1CCC2(CC1)NC(=O)N(Cc1ccc(Cl)cc1)C2=O	none
O=C(c1ccc(F)c(Cl)c1)N1CCC(n2c(-c3ccco3)nc3cccnc32)C1 (centres undefined)	mHTT CaM bind 98
O=C1c2cccc(Cl)c2C(=O)c2c1cccc2N1CCOCC1	mHTT CaM bind 88.0
C=CCN1C(=O)C(C)(C)COc2ccc(NC(=O)COc3ccccc3F)cc21	none
CCOc1ccc(-c2nnc(Nc3ccc(OC)c(C(N)=O)c3)c3ccccc23)cc1	mHTT CaM bind 65.0
O=C(c1ccc(C(F)(F)F)cc1)N1CCc2c(nc3cc[nH]n3c2=O)C1	none
COc1cccc(/C=C2/C(=O)N(c3ccccc3)N=C2C)c1O	mHTT CaM bind 73.0
COc1cc(C2C(C#N)=C(N)N(c3ccccc3)C3=C2C(=O)CCC3)cc(OC)c1OC (centres undefined)	none
Cc1sc(-c2ccn[nH]2)cc1NC(=O)C1CCCCC1	none
CC1CCN(CCNC(=O)c2ccc(-c3nc(-c4ccc(F)cc4)no3)cc2)CC1	none
CCC(C)NC(=O)C1Cc2ccccc2N2CCN(c3ccccn3)CC12 (centres undefined)	none
O=S(=O)(c1ccc(-c2csc(=Nc3ccc(Cl)cc3)n2CCCO)cc1)N1CCCC1	mHTT CaM bind 55
CC1CCN(C(=O)C2c3ccccc3CCN2CC(=O)Nc2cc(F)ccc2Cl)CC1 (centres undefined)	none
Cc1noc(C2CN(C(=O)Cc3ccccc3)CC23CCOCC3)n1 (centres undefined)	none
O=c1c2cc(-c3ccccc3)sc2ncn1N=Cc1ccc2c(c1)OCO2	none (no result: mHTT CaM bind)
CCC(=O)N1CCCC(c2ccnc(-c3cccc(F)c3)n2)C1 (centres undefined)	none
O=C(COc1ccc(Cl)cc1)N1CCC(N2CCc3ccccc32)CC1	mHTT CaM bind 86
Cc1ccc(Cl)cc1NC(=O)N1CCC2(CC1)Nc1cc(F)ccc1-n1cccc12	none
Cc1ccc(S(=O)(=O)N=C2C=CC(=O)C=C2)c(C)c1	none
O=C(C(c1ccccc1)c1ccccc1)N1CCN(c2ccc(F)cc2)CC1	mHTT CaM bind 63.9
COc1ccc(-c2[nH]ncc2Oc2ccc(F)cc2)c(O)c1	none
CCn1c(N2CCC(C(=O)NCc3ccc(F)cc3)CC2)cc(=O)n(C)c1=O	none
CN(C1=CC(=O)c2ccccc2C1=O)c1ccccc1	mHTT CaM bind 59.5
Cn1ccc2c(-c3ccc(F)cc3F)cc3c(c21)C1CCC3O1 (centres undefined)	none
O=C1Nc2ccccc2S/C1=C\C(=O)N1CCN(c2ccc(F)cc2)CC1	none
Cc1cc(NC(=O)c2cccc([N+](=O)[O-])c2)no1	none
CC1=NN(c2cccc(Cl)c2)C(=O)/C1=C/c1ccc(-c2cc([N+](=O)[O-])ccc2O)o1	mHTT CaM bind 92
COc1ccc(C(CCN2CCCCC2)c2c(OC)cc(OC)c3c(-c4ccccc4)cc(=O)oc23)cc1 (centres undefined)	mHTT CaM bind 99.4
Cc1cc(=O)[nH]c(-n2nc(C)cc2NC(=O)c2snnc2C)n1	none
O=C1[C@H](Cc2ccccc2)NCCCC[C@H](c2ccc(Cl)cc2)N1Cc1ccc(Cl)cc1	none
O=C(Nc1cnc(-c2ccc(F)cc2)nc1)C1CC1	none
Cc1[nH]c2ccc(Br)cc2c1CCN1C(=O)OC(C)(C)C1(C)O (centres undefined)	none
O=C(Nc1ccc(F)c(Cl)c1)N1CCC(n2c(-c3ccco3)nc3cccnc32)C1 (centres undefined)	none
O=C1OC(c2cccc(F)c2)=N/C1=C\c1cccs1	none
Cc1ccc2ccc(C(Nc3ccccn3)c3ccc(F)cc3)c(O)c2n1 (centres undefined)	mHTT CaM bind 70.0
O=C(NCCn1nc(-c2ccco2)ccc1=O)c1n[nH]c2ccccc12	none
COc1ccc(O)c(C(=O)C=Cc2ccc3c(c2)OCCCO3)c1	mHTT CaM bind 80
CCN1C(=O)/C(=C\c2nc3ccccc3c(=O)n2-c2ccccc2[N+](=O)[O-])c2ccccc21	mHTT CaM bind 56
Cc1c(CN2CCCC(c3nncn3-c3ccccc3)C2)cnn1C (centres undefined)	none
O=C1C(Nc2ccccc2)=CC(c2ccccc2[N+](=O)[O-])N1c1ccccc1 (centres undefined)	mHTT CaM bind 66.0
C[C@@H](c1ccccc1)N1C[C@H](COCc2ccccc2)Oc2cc(N3CC[C@H](N(C)C)C3)ccc2S1(=O)=O	mHTT CaM bind 100
CCCC(=O)NCc1cccnc1-c1ccc(F)cc1	none
CC1=C/C(=N/OC(=O)c2ccc(F)cc2)C=CC1=O	none
Cc1c(Cl)cccc1S(=O)(=O)NCCC1CCN(C(=O)c2ccc(F)cc2)CC1	mHTT CaM bind 51.3
COc1ccc(NC(=O)c2cc3cn(C4CC4)cc3s2)c(C)c1	mHTT CaM bind 52
Cc1ccccc1NC(=O)NCC1CCN(C(=O)c2cc3ccccc3o2)CC1	none
C(=Nc1ccc(Nc2ccccc2)cc1)c1ccccc1	mHTT CaM bind 86.0
Cc1cc(N2CCN(C)CC2)nc2ccc(NC(=O)/C=C/c3ccccc3Cl)cc12	mHTT CaM bind 93.0
CC(C)C(=O)N1CCC(N2CCC(C(=O)N3CCc4ccccc4C3)CC2)CC1	none
O=[N+]([O-])c1cccc(CN2CCN(C/C=C/c3ccccc3)CC2)c1	mHTT CaM bind 51.1
COc1cc(OC)c(CNc2ccc(F)c(F)c2)cc1Br	none
COc1ccc(N=C2C(=O)N(CN3CCC(C)CC3)c3ccc(Br)cc32)cc1	none
COc1ccc(-n2c(SCCCN3C(=O)c4ccccc4C3=O)nnc2-c2ccncc2)cc1	none
Cc1ccc2[nH]c3c(c2c1)CCCC3NCCCN(C)C (centres undefined)	none
CCc1cc(C2CCCN2Cc2cn[nH]c2-c2ccc(C)cc2)on1 (centres undefined)	none
Cc1ccc(S(=O)(=O)CCC(=O)Nc2ccc(Br)cc2F)cc1	none
Cc1ccc(Sc2c(C)nn(S(=O)(=O)c3ccccc3[N+](=O)[O-])c2C)cc1	mHTT CaM bind 50.0
Brc1ccc(Nc2nc(NCc3ccco3)c3ccccc3n2)cc1	mHTT CaM bind 100.0
CCNC(=O)CN1CCN(Cc2ccc3c(c2)OCO3)CC1	none
N#CC(=Cc1ccc(Cl)c(Cl)c1)C(=O)OCc1ccccc1	none (no result: mHTT CaM bind)
